{
  "source": "PubChem BioAssay AID641",
  "about": "(Vanderbilt High Throughput Screening Facility, 2007)",
  "note": "Hit rate of the full screen: of about 58,000 compounds, about 3,400 (5.9%) were called active.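 Rule for the calls: active = luminescence count or its row- and column-corrected plate score outside the 99.7% band of the plate's sample wells, on either side; inactive = the rest.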 The list comes from a sample in which actives are over-represented; it also holds similar structures and randomly drawn compounds. Where a SMILES comes first, the peptide text is derived from it. The star is where a group is joined. Bz = O=C(c1ccccc1)*",
  "data": [
    {"molecular_target": "D(1A) dopamine receptor (Homo sapiens) (UniProt P21728)", "sequence (P21728 whole entry, looked up)": "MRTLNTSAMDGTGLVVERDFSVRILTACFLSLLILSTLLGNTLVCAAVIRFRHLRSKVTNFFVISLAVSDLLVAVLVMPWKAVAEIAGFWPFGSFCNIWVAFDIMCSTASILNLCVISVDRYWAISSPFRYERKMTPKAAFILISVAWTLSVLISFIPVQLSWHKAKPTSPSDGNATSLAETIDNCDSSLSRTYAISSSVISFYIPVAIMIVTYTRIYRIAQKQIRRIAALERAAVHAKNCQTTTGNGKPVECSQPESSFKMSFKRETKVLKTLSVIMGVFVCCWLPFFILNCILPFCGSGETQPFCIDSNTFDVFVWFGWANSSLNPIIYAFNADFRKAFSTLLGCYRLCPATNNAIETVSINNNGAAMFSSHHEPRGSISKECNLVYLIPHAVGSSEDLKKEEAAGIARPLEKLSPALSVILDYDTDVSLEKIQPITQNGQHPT", "test": "D1 CRE-luciferase signal change, two-sided – cell-based, HEK293 D1, dopamine EC30, D1 allosteric modulator project, primary screen (AID 641)", "settings": "dopamine EC30 potentiation, at 10 µM, actives deviate in either direction", "values": [
      {"smiles": "C#CCNc1nc(C(C)C)nc2c1nnn2Cc1ccccc1F", "B-score": "8.02 (active)"},
      {"smiles": "Cn1nnnc1SCC(=O)N1CCN(Cc2ccccc2)CC1", "B-score": "0.031 (inactive)"},
      {"smiles": "Cc1cc2c(cc1C)NC(c1ccccn1)C1=C(CC(C)(C)CC1=O)N2", "note": "(stereo unspecified)", "B-score": "-0.653 (inactive)"},
      {"smiles": "C=CCOC(=O)C1=C(C)OC(N)=C(C#N)C1c1ccc(F)cc1", "note": "(stereo unspecified)", "B-score": "0.241 (inactive)"},
      {"smiles": "CCOC(=O)c1cnc(-n2nc(C)cc2C)nc1Nc1cccc(C(C)=O)c1", "B-score": "0.96 (inactive)"},
      {"smiles": "COC(=O)Cn1c(=NC(=O)CSCC(=O)Nc2cc(C)on2)sc2ccccc21", "B-score": "-0.763 (inactive)"},
      {"smiles": "C1=C(CCNc2ncnc3c2cnn3-c2ccccc2)CCCC1", "B-score": "-1.37 (inactive)"},
      {"smiles": "Clc1ccc(Cn2ncc3c(NCc4cccnc4)ncnc32)cc1", "B-score": "-2.9 (active)"},
      {"smiles": "CCSc1ncnc2c(C#N)c3n(c12)CCCCC3", "B-score": "13.8 (active)"},
      {"smiles": "O=C(O)COc1nsnc1N1CCOCC1", "B-score": "0.787 (inactive)"},
      {"smiles": "Cn1c(=O)n(C)c2cc(C(=O)Nc3ccc4c(c3)OCO4)ccc21", "B-score": "-2.3 (inactive)"},
      {"smiles": "CCC1CCCCN1C(=O)Nc1cccc(NC(=O)N2CCCCC2CC)c1", "note": "(stereo unspecified)", "B-score": "0.11 (inactive)"},
      {"smiles": "CCN1CCN(C(=O)c2ccccc2N(C)S(=O)(=O)c2ccc(C)cc2)CC1", "B-score": "0.228 (inactive)"},
      {"smiles": "COc1ccc(CCNC(=O)C2CCN(c3nn4c(=O)cc(C)nc4s3)CC2)cc1OC", "B-score": "-0.543 (inactive)"},
      {"smiles": "C=CCNc1nc(C)nc(OC)n1", "B-score": "0.422 (inactive)"},
      {"smiles": "Cc1ccccc1CN1CCN(CC(=O)NCc2ccccn2)C1=O", "B-score": "-0.577 (inactive)"},
      {"smiles": "CCCOC(=O)Nc1sc2c(c1C(=O)OCC)CCC2", "B-score": "-0.0171 (inactive)"},
      {"smiles": "CCN1C(=O)CS/C1=N\\c1nccs1", "B-score": "0.211 (inactive)"},
      {"smiles": "O=C(Cn1nc(Cc2cccnc2)c2ccccc2c1=O)NCC1COc2ccccc2O1", "note": "(stereo unspecified)", "B-score": "0.362 (inactive)"},
      {"smiles": "COCCNc1nc(-n2nc(C)cc2C)nc2sc3c(c12)CCCC3", "B-score": "0.116 (inactive)"},
      {"smiles": "CCOC(=O)C1CCc2nc3ccccc3c(=O)n21", "note": "(stereo unspecified)", "B-score": "-0.327 (inactive)"},
      {"smiles": "CC(=O)NC(C)(C)C1CC=C(C)/C(=N\\O)C1", "note": "(stereo unspecified)", "B-score": "0.674 (inactive)"},
      {"smiles": "CCn1cc(C(=O)N2CC=C(c3ccccc3)CC2)c(=O)c2ccc(C)nc21", "B-score": "1.17 (inactive)"},
      {"smiles": "CCOC(=O)C1=C(C)NC(C)=C(C(=O)OCC)C1c1ccccn1", "B-score": "-0.891 (inactive)"},
      {"smiles": "FC(F)(F)c1nnc2sc(-c3ccco3)nn12", "B-score": "0.0156 (inactive)"},
      {"smiles": "COc1ccc(OC)c(NC(=O)Cn2c(=O)oc3ccccc32)c1", "B-score": "0.945 (inactive)"},
      {"smiles": "CCOc1ccc(C(=O)Nc2cc(OC)ccc2OC)cc1", "B-score": "0.0877 (inactive)"},
      {"smiles": "CCc1nc(C)cn1S(=O)(=O)c1cc(OC)c(C)cc1C", "B-score": "-0.851 (inactive)"},
      {"smiles": "FC(F)(F)c1cc(-c2ccco2)nc(N2CCOCC2)n1", "B-score": "17 (active)"},
      {"smiles": "CC1(C)CC(=O)c2sc(N)nc2C1", "B-score": "-0.282 (inactive)"},
      {"smiles": "CC(=O)OC(C)C[N+](C)(C)C", "note": "(stereo unspecified)", "B-score": "6.75 (active)"},
      {"smiles": "CC(=O)Nc1ccc(N2CCOCC2)c(C(=O)Nc2cccc(C)c2)c1", "B-score": "-0.395 (inactive)"},
      {"smiles": "O=C(NC(Cc1ccccc1)C(=O)N1CCCC1C(=O)O)c1ccccc1", "note": "(stereo not drawn) (Bz-Phe-Pro-OH; configuration not given here)", "B-score": "0.682 (inactive)"},
      {"smiles": "CCCc1nc(-c2ccccc2O)n(-c2ccccc2)n1", "B-score": "8.71 (active)"},
      {"smiles": "Cc1onc(-c2ccccc2)c1C(=O)Nc1ccccc1C#N", "B-score": "-4.73 (active)"},
      {"smiles": "Cc1ccc(-c2nnc(SC(C)C#N)n2N)cc1", "note": "(stereo unspecified)", "B-score": "-0.328 (inactive)"},
      {"smiles": "O=C(NCc1cccnc1)c1ccc(CS(=O)(=O)c2ccc(Br)cc2)o1", "B-score": "-0.0969 (inactive)"},
      {"smiles": "CCOC(=O)c1[nH]c2ccc(OC)cc2c1NC(=O)N1CCOCC1", "B-score": "1.26 (inactive)"},
      {"smiles": "O=S(N1CCCCCC1)C12CC3CC(CC(C3)C1)C2", "note": "(stereo unspecified)", "B-score": "-1.48 (inactive)"},
      {"smiles": "CCOc1ccccc1C1CC(c2ccc(Cl)cc2)Nc2nc(N)nn21", "note": "(stereo unspecified)", "B-score": "1.36 (inactive)"},
      {"smiles": "CN(CC(=O)NC1CCCCC1)S(=O)(=O)c1cccc2cccnc12", "B-score": "-1.04 (inactive)"},
      {"smiles": "COc1ccc(-c2nn3c(-c4ccccc4)nnc3s2)cc1OC", "B-score": "8.24 (active)"},
      {"smiles": "COc1nc(NCc2ccc(Cl)cc2)nc(OC)n1", "B-score": "6.81 (active)"},
      {"smiles": "Cc1ccc(S(=O)(=O)C2(S(=O)(=O)c3ccc(C)cc3)CCCC2)cc1", "B-score": "0.0184 (inactive)"},
      {"smiles": "N#CC1=C(N)OC2=C(C(=O)CCC2)C1C1CC=CCC1", "note": "(stereo unspecified)", "B-score": "-0.19 (inactive)"},
      {"smiles": "Cc1cccc(NC(=O)c2ccc3ccccc3n2)n1", "B-score": "0.542 (inactive)"},
      {"smiles": "Cc1noc(NS(=O)(=O)c2ccc(NC(=O)C34CCC(CC3)C4)cc2)c1C", "B-score": "-0.488 (inactive)"},
      {"smiles": "COc1ccc(C2/C(=C(/O)c3ccccc3)C(=O)C(=O)N2c2ncccn2)cc1OC", "note": "(stereo unspecified)", "B-score": "-0.0203 (inactive)"},
      {"smiles": "COc1ccc(CCNC(=O)c2ccco2)cc1", "B-score": "1.58 (inactive)"},
      {"smiles": "COc1ccccc1NC1=NC2(CCCC2)N=C(N)N1", "B-score": "-3.14 (active)"},
      {"smiles": "Cn1c(=O)c2[nH]c(NCC3CCCO3)nc2n(-c2ccccc2)c1=O", "note": "(stereo unspecified)", "B-score": "2.53 (active)"},
      {"smiles": "COc1ccc(CCNC(=O)CSc2nnc(-c3cccc(F)c3)o2)cc1OC", "B-score": "0.506 (inactive)"},
      {"smiles": "O=C(CN1C(=O)CSc2ncccc21)N1CCOCC1", "B-score": "-0.0289 (inactive)"},
      {"smiles": "CCOC(=O)c1c(C2CC2)csc1NC(=O)CSCc1c(C)noc1C", "B-score": "-3.6 (active)"},
      {"smiles": "CCCc1[nH]nc2c1C(C1CC=CCC1)C(C#N)=C(N)O2", "note": "(stereo unspecified)", "B-score": "-0.104 (inactive)"},
      {"smiles": "CC1CCN(Cc2nc3c(c(=O)n(C)c(=O)n3C)n2CCc2ccccc2)CC1", "B-score": "0.377 (inactive)"},
      {"smiles": "CCn1c2c(c3ccc(OC)cc31)CCCC2=O", "B-score": "0.923 (inactive)"},
      {"smiles": "Cc1ccc(-n2nc3c(c2NC(=O)CCC2CCCCC2)CS(=O)C3)cc1", "note": "(stereo unspecified)", "B-score": "-0.56 (inactive)"},
      {"smiles": "O=C(NCc1ccc2c(c1)OCO2)C1CCCN(S(=O)(=O)c2cccs2)C1", "note": "(stereo unspecified)", "B-score": "-0.0139 (inactive)"},
      {"smiles": "Oc1ccc(-c2csc(Nc3cccnc3)n2)cc1", "B-score": "6.13 (active)"},
      {"smiles": "CCOC(=O)c1cc2n(c1N)-c1ccccc1C2=O", "B-score": "1.46 (inactive)"}
    ]}
  ]
}
